{
  "source": "PubChem BioAssay AID2240",
  "about": "(Broad Institute, 2010)",
  "note": "Out of some 37,000 compounds screened, about 100 (0.27%) were called active. This is one part of a sample in which actives are shown more often than they occur. Unmarked numbers belong to inactive results. Cut-off read from the data, not from the text of the source: active = inhibition above about 85%; inconclusive = no clear call, values can overlap the other calls; inactive = below about 68%.",
  "data": [
    {"assay": "inhibitors of MITF, primary screen, MITF inhibitor project, cell-based, luminescence (AID 2240);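 note: human melanocyte line stably carrying TRPM1 promoter luciferase reporter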", "conditions": "TRPM1 promoter luciferase, 24 h, hits give high values, concentration not given here", "values": [
      {"molecule": "CN[C@@H]1C[C@H]2O[C@@](C)([C@@H]1OC)n1c3ccccc3c3c4c(c5c6ccccc6n2c5c31)C(=O)NC4", "inhibition": "106% (active)"},
      {"molecule": "COc1ccc2[nH]cc(CCNCc3ccc(Br)cc3)c2c1", "inhibition": "-13.8%"},
      {"molecule": "Cc1ncsc1CCCl", "inhibition": "-1.18%"},
      {"molecule": "C[C@H]1O[C@@H](O[C@H]2CC[C@]3(CO)C4CC[C@]5(C)[C@@H](C6=CC(=O)OC6)CC[C@]5(O)[C@@H]4CC[C@H]3C2)[C@H](O)[C@H](O)[C@@H]1O[C@@H]1O[C@H](CO)[C@@H](O)[C@H](O)[C@H]1O", "note": "(stereo not given in full)", "inhibition": "10.7%"},
      {"molecule": "CC=C1CN2C3CC1C1(C(=O)OC)C2CC2(c4ccccc4N(C)C32)C1O", "note": "(stereo not given)", "inhibition": "4.01%"},
      {"molecule": "COC1=CC23CCN(C)[C@H](Cc4cc(OC)c(OC)cc42)C3=CC1=O", "inhibition": "2.51%"},
      {"molecule": "CCCCC/C=C\\C/C=C\\C/C=C\\CCCCCCC(=O)NCCO", "inhibition": "-1.85%"},
      {"molecule": "COc1ccc(CNCc2nc3ccccc3c(=O)n2-c2ccc(F)cc2)cc1", "inhibition": "8.31%"},
      {"molecule": "C[C@H]1CCC/C=C/C2C[C@H](O)C[C@H]2[C@H](O)/C=C\\C(=O)O1", "note": "(stereo not given in full)", "inhibition": "108% (active)"},
      {"molecule": "CCCN(C/C=C/I)C1CCc2ccc(O)cc2C1", "note": "(stereo not given)", "inhibition": "-11.9%"},
      {"molecule": "CC(C)c1c(CN(C)C(C)Cc2ccccc2)n(C)n(-c2ccccc2)c1=O", "note": "(stereo not given)", "inhibition": "20.5%"},
      {"molecule": "c1cncc(CNCCc2c[nH]c3ccccc23)c1", "inhibition": "1.76%"},
      {"molecule": "c1ccc2c(c1)[I+]c1ccccc1-2", "inhibition": "90% (active)"},
      {"molecule": "CN(C)C(=O)Oc1cc(OC(=O)N(C)C)cc(C(O)CNC(C)(C)C)c1", "note": "(stereo not given)", "inhibition": "-14.7%"},
      {"molecule": "COc1ccccc1N1C(=O)NC(=O)C(CCc2ccncc2)(Cc2cccc3ccccc23)C1=O", "note": "(stereo not given)", "inhibition": "7.09%"}
    ]}
  ]
}
